High-throughput results as filed in PubChem.
Sampled rows, rich in hits. Any-hit rate of the full collection: about 17%.
S2 tox – reduces viability in counter-screen for ATXN expression inhibitors; S2 cells (HEK-293 line with an ATXN2-luciferase reporter) viability, CellTiter-Fluor protease fluorescence, 24 h; Potency, µM (highest dose often 56.7 µM), actives largely listed as cytotoxic; 400,000 tested, 0.49% active; AID 651635; note: nearly all actives have a fitted effect of over 40% in size
TGFb SMAD3 inh – TGF-b pathway inhibition | AID 588855 | HepG2 CAGA-GFP TGF-b/SMAD3 reporter, GFP fluorescence, 18 h; TGF-beta stimulated, 500 pg/mL final | 410,000 tested, 1.2% active | Potency, µM (highest dose often 46.1 µM), for the others: top-dose activity, negative = inhibition, hits mostly inhibitors; note: % is set by controls: 0 for no effect and ±100 for the full control effect; nearly all actives have a fitted effect of over 65% in size
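Cell-based qHTS in HEPG2 carrying a CAGA-GFP Smad reporter; compounds added before 500 pg/mL final TGF-beta, 18 h incubation at 37 degrees C, GFP fluorescence quantified per cell by imaging cytometry.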
HepG2 viability – counter-screen for TGF-b inhibitors: cytotoxicity in HepG2 cells. HepG2 CAGA-GFP viability, ATP luminescence, 18 h. Potency, µM (doses to about 46.1 µM), inactives show top-dose activity change, negative = cytotoxicity, actives largely listed as cytotoxic. 410,000 tested, 0.76% active. AID 588856
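HepG2 CAGA-GFP cells (1000/well, DMEM with 1% FBS) received compound, then TGF-beta at 500 pg/mL final, and were incubated 18 hours at 37 degrees C. Viability was read by CellTiter-Glo luminescence. Media-only wells were set as complete cell-killing and DMSO as no toxicity.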
DT40 TDP1 no CPT – qHTS for Inhibitors of human tyrosyl-DNA phosphodiesterase 1 (TDP1): qHTS in cells in absence of CPT; DT40 Tdp1-/- hTDP1 cells, no CPT, ATP luminescence, 48 h; Potency, µM (highest dose often 46.2 µM), for inactives: at the highest dose activity change, negative = growth inhibition, usual class: inhibitors; 420,000 tested, 15% active; AID 686978, 2013; note: % is set by controls: 0 for no effect and ±100 for the full control effect; nearly all actives have a fitted effect of over 55% in size
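A cellular qHTS used chicken DT40 cells lacking endogenous Tdp1 but carrying stably transfected human TDP1. Compounds were applied without camptothecin, and cell growth kinetics were judged by ATP-dependent luminescence after ≥48 hr.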
ATXN2 expr inh – reduces ATXN2 reporter expression in HEK-293 cells; AID 1745845; 360,000 tested, 0.72% active; Potency, µM (highest dose often 57 µM), for inactives: at the highest dose activity change, negative = inhibition, most hits filed as inhibitors; HEK-293 ATXN2-luciferase reporter, luminescence, 24 h; note: % is set by controls: 0 for no effect and ±100 for the full control effect; nearly all actives have a fitted effect of over 55% in size
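qHTS (up to 57 uM final) was run with 24 h compound exposure of reporter cells at 37 °C. Each well was multiplexed: SteadyGlo luminescence measured ATXN2-luciferase expression after a fluorogenic Gly-Phe-AFC viability readout (25 uM final).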
TDP1 cell CPT – DT40-hTDP1 cell growth loss with CPT. chicken DT40 Tdp1-/-;hTDP1 cells + 20 nM CPT, ATP luminescence, 48 h. Potency, µM (highest dose often 46.2 µM), for inactives: at the highest dose activity change, negative = growth inhibition, hits mostly inhibitors. 420,000 tested, 12% active. AID 686979; note: % is set by controls: 0 for no effect and ±100 for the full control effect; nearly all actives have a fitted effect of over 55% in size
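Chicken DT40 Tdp1-/- cells complemented with human TDP1, 400 cells/well, exposed to compounds plus 20 nM camptothecin for at least 48 h at 37 C; viability read as ATP content by CellTiter-Glo luminescence.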
* marks the source's active call; other numbers are inactive results; i = inactive; ? = inconclusive; / = not tested or not shown; [ ] = remark or other dose. Calls come from the whole dose curve; as a rule, active = well fitted curve in the direction sought with a large enough effect; inconclusive = small, poorly fitted or top-dose-only effect, or another doubt; inactive = no such curve, though single readings can be large; an effect the other way counts as inactive or inconclusive. Potency is the fitted concentration of half-maximal effect.

SMILES | S2 tox | TGFb SMAD3 inh | HepG2 viability | DT40 TDP1 no CPT | ATXN2 expr inh | TDP1 cell CPT
Cc1ccc(NC(=O)N2CC=C(c3c[nH]c4ccccc34)CC2)cc1Cl | / | 35% | -58% | 10µM* | / | 18µM*
CN1CCN(S(=O)(=O)c2ccc(NC(=O)c3ccccc3Cl)cc2)CC1 | i | -8% | -17% | -1% | 4% | 12%
CCOC(=O)/C(=C/c1ccccc1)NC(=O)c1ccco1 | i | -13% | 0% | 2% | -5% | -5%
Nc1ccn(C2OC(CCl)C(O)C2O)c(=O)n1 (stereo not given) | i | -2% | -18% | 3.7µM* | / | 2.6µM*
Cc1cc(C)n(C(=O)Cn2nc(C)c(Cl)c2C)n1 | i | 6% | -9% | -11% | 1% | 28%
CCOc1ccc(NCc2cccn2-c2nnc(N3CCC(C(=O)NCCOC)CC3)s2)cc1 | / | / | -4% | ? | / | ?
CC(C)(C)OC(=O)C[C@@H]1C/C=C\C[C@@H](CC(=O)N[C@H](CO)Cc2ccccc2)C(=O)NC[C@H](c2ccccc2)OC1=O | i | 6% | 4% | ? | -25% | ?
CCOC(=O)N1CCN(CCC(=O)Nc2cccc(F)c2)CC1 | i | 0% | -23% | 3% | -6% | -11%
CN1CCN(S(=O)(=O)c2cccc(C(=O)N(Cc3nnc(-c4ccc(Cl)cc4)o3)C3CC3)c2)CC1 | ? | -26% | 1% | ? | -2% | 21µM*
CCc1ccc(S(=O)(=O)N(C(=O)c2ccncc2)c2ccc3oc(C)c(C(=O)OC)c3c2)cc1 | / | ? | -62% | 2.6µM* | / | 2.9µM*
C=CCc1cccc(/C=C/c2cc(=O)c3ccccc3[nH]2)c1O | ? | -8% | -18% | 7.3µM* | -22% | 7.3µM*
N#CCCN(CCCN1CCOCC1)CN1C(=O)c2ccccc2C1=O | i | 1% | 7% | ? | / | 4%
C[C@@H]1CN([C@@H](C)CO)C(=O)c2cc(N(C)C)ccc2O[C@@H](C)CCCCO[C@@H]1CN(C)Cc1ccc2c(c1)OCO2 | ? | 3% | -11% | 16µM* | -19% | 16µM*
Cc1ccc(S(=O)(=O)N(CC(=O)NCc2ccccc2Cl)C(=O)N2CCN(C)CC2)cc1 | i | -24% | 4% | -1% | -1% | ?
O=C(Nc1cccc(Br)c1)Nc1nc2c(s1)CCCCCC2 | ? | 11µM* | -18% | 8.2µM* | -28% | 7.3µM*
COc1ccc2cc3cc(C(=O)NCCCN4CCC(C)CC4)oc3nc2c1 | i | 0% | -5% | 2.6µM* | -12% | ?
CCc1nnc(N/N=C/c2ccccc2Cl)n1N | i | 11µM* | 13µM* | -12% | 10% | -3%
CC(C)Cn1c(N)c(C(=O)COC(=O)C2CC(=O)N(Cc3ccccc3Cl)C2)c(=O)n(C)c1=O (stereo not given) | i | -1% | 0% | 16µM* | -11% | ?
O=C1C2CC=CCC2C(=O)N1c1ccc(NCCc2cccc(F)c2)c([N+](=O)[O-])c1 (stereo not given) | i | -20% | 1% | 12µM* | -10% | ?
Cc1ccc(OCCOc2cccc3ccc(C)nc23)c([N+](=O)[O-])c1 | i | 2% | -18% | 16µM* | 6% | ?
CC(=O)c1ccc(N2CCN(C(=O)CCn3cnc4onc(-c5ccc(F)cc5)c4c3=O)CC2)cc1 | i | 3% | 8% | ? | -1% | ?
Cc1cccc(N2CCN(C(=O)c3ccc(-n4cncn4)c([N+](=O)[O-])c3)CC2)c1C | i | ? | -15% | -26% | -30% | 21µM*
COc1ccc(C(c2c(O)cc(C)oc2=O)c2c(O)cc(C)oc2=O)cc1 | i | -2% | 1% | -16% | 5% | -9%
CC(Oc1ccccc1)C(=O)N1CCN(Cc2cc(=O)n3nc(-c4ccccc4Cl)sc3n2)CC1 (stereo not given) | i | -4% | 2% | ? | 3% | 1%
C=CCN(CC=C)S(=O)(=O)c1ccc2nc(NC(=O)C(C)C)sc2c1 | i | -2% | -4% | 2.6µM* | -26% | 5.8µM*
SMILES | S2 tox | TGFb SMAD3 inh | HepG2 viability | DT40 TDP1 no CPT | ATXN2 expr inh | TDP1 cell CPT
CC(NC(=O)C1CCN(Cc2ccc(Oc3ccccc3)cc2)CC1)c1cccc2ccccc12 (stereo not given) | ? | ? | -56% | 15µM* | 0% | 23µM*
O=C(c1ccco1)N1CCN(C(=O)c2ccco2)CC1 | i | 7% | -2% | 1% | 15% | 10%
Cc1cc(C)c2c(=O)n(CC(=O)Nc3ccc(Br)c(C)c3)sc2n1 | i | ? | -66% | 9.2µM* | / | 8.2µM*
CNc1ccc(/C=C(\C#N)c2ccccn2)cc1[N+](=O)[O-] | ? | 1% | 2% | -17% | -8% | -1%
CCN(CC)c1cc(C)c2cc(NC(=O)/C=C/c3cc(OC)c(OC)c(OC)c3)ccc2n1 | / | 16µM* | 10µM* | 7.3µM* | / | 6.5µM*
Cc1cccc(/N=C/c2c(O)ccc3oc4c(c23)CCCC4)n1 | i | 16µM* | 1% | ? | -28% | ?
COC(=O)c1ccc(C)c(NS(=O)(=O)c2ccc3c(c2)OCCO3)c1 | i | -20% | -7% | 0.92µM* | 1% | 0.92µM*
COc1ccccc1C(=O)Nc1cccc(C(=O)OCc2cc(=O)n3ccsc3n2)c1 | i | 7% | 2% | -19% | 3% | -20%
c1csc(CNc2nc3ccccc3n2CCN2CCOCC2)c1 | i | 1% | -10% | -6% | -2% | -21%
Cc1ccc(C(C)C)c(OCC(=O)NCC(c2cccs2)N2CCOCC2)c1 (stereo not given) | i | -20% | 8% | 13µM* | -32% | 26µM*
CC(C)(O)[C@@H]1CC[C@@](C)(C2CC[C@]3(C)C2[C@H](O)CC2[C@@]4(C)CC[C@H](O)C(C)(C)C4[C@@H](O[C@H]4O[C@@H](CO)[C@H](O)[C@@H](O)[C@@H]4O[C@@H]4O[C@H](CO)[C@@H](O)[C@H](O)[C@H]4O)C[C@]23C)O1 (stereo in doubt) | i | 17% | 0% | 4% | 12% | -20%
CC[C@H](C)[C@H](NC(=O)[C@H](CCCN=C(N)N)NC(=O)[C@H](CCCN=C(N)N)NC(=O)[C@H](CC(C)C)NC(=O)[C@H](Cc1ccccc1)NC(=O)CNC(=O)CN)C(=O)N[C@@H](CCCN=C(N)N)C(=O)N1CCC[C@H]1C(=O)N[C@@H](CCCCN)C(=O)N[C@@H](CC(C)C)C(=O)N[C@@H](CCCCN)C(=O)O | / | / | / | -8%[4.12 µM] | / | 2%[4.12 µM]
[O-]/C(=C(\C(=S)Nc1cccc2ccccc12)[n+]1ccccc1)c1ccc(Cl)s1 | ? | 6% | 20% | 18µM* | ? | ?
